Bioassay records as filed in PubChem.
HCMV antiviral = blocks human cytomegalovirus replication. HFF cells, HCMV-luciferase reporter, 72 h; stronger effect = lower value. activity change, negative = inhibition, % at 57.5 µM. 410,000 tested, 4.5% active. AID 1259415; in the data active = activity change below about -60%; inconclusive = no clear call, values can overlap the other calls; inactive = above about -39%
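Inhibition of viral replication was scored as loss of reporter luminescence in HFFs infected with HCMV-luciferase (MOI 1 PFU/cell) for 72 h; compounds tested at 2 doses, normalized to buffer and Salinomycin controls.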
LASV entry inh = Lassa virus entry inhibition. Lassa virus pseudotype entry inhibition, cell reporter. Potency, µM (titrated, usually from 37.9 µM), without a hit: at the top dose activity change, negative = inhibition, usual class: inhibitors. 300,000 tested, 1.2% active. AID 540256; calls by dose curve; tested in HEK293 cells; also: potency is read from the fitted curve at half-maximal effect; nearly all actives have a fitted effect of over 50% in size
FMDV antiviral = antivirals against foot and mouth disease virus. FMDV antiviral cell-based qHTS. Potency, µM (series often up to 57.9 µM), without a hit: at the highest dose activity change, negative = inhibition, most hits filed as inhibitors. 410,000 tested, 1.2% active; calls by dose curve; tested in HEK293T cells; also: read-out not given here; potency is read from the fitted curve at half-maximal effect; nearly all actives have a fitted effect of over 45% in size
MARV entry inh = blocks Marburg virus binding to or entry into cells; 300,000 tested, 1.8% active; Potency, µM (highest dose often 37.8 µM), inactives show top-dose activity change, negative = inhibition, most hits filed as inhibitors; Marburg virus pseudotyped entry inhibition, cell reporter; calls by dose curve; tested in HEK293 cells; also: potency is read from the fitted curve at half-maximal effect
Vaccinia mCherry = inhibitors of vaccinia virus infection (mCherry reporter signal) | Vaccinia virus mCherry reporter infection, fluorescence | Potency, µM (top dose mostly 36.5 µM), without a hit: at the highest dose activity change, negative = inhibition, actives largely listed as inhibitors | 310,000 tested, 0.63% active | AID 720579; calls by dose curve; tested in A549 cells; also: potency is read from the fitted curve at half-maximal effect; nearly all actives have a fitted effect of over 35% in size
VACV Venus inh = inhibitors of vaccinia virus (Venus reporter) | 330,000 tested, 0.46% active | Potency, µM (titrated, usually from 36.5 µM), inactives show top-dose activity change, negative = inhibition, most hits filed as inhibitors | Vaccinia virus Venus reporter expression, fluorescence | AID 720580; calls by dose curve; tested in A549 cells; also: potency is read from the fitted curve at half-maximal effect; nearly all actives have a fitted effect of over 30% in size
Active calls of the source: *; i = inactive; ? = inconclusive; · = not tested or not shown; [ ] = remark or other dose. Sampled rows, rich in hits. Any-hit rate of the full collection: about 6.5%. % is scaled to controls: 0 for no effect and ±100 for the full control effect.

SMILES	HCMV antiviral	LASV entry inh	FMDV antiviral	MARV entry inh	Vaccinia mCherry	VACV Venus inh
CCOCCCNC(=S)N1CCN(c2nc(-c3ccccc3)cs2)CC1	-86.1*	·	?	·	·	·
COc1cc2c(oc(=O)c3cc(C)cc(OC)c32)c2c(C3OC(C)C(O)C(C)(O)C3O)ccc(O)c12 (configuration not stated)	-68.7*	?	0.0%	?	?	?
COc1ccc(NCc2cc3cc4c(cc3n(CC(=O)Nc3ccc(F)cc3)c2=O)OCCO4)cc1	-11.3	-0.3%[46.1 µM]	-16.5%	·	-13.4%	-11.7%
O=C(N/N=C/c1ccc(-c2cccc(C(F)(F)F)c2)o1)c1ccccc1Br	-62.0*	?	·	5.1%	-28.1%	-26.0%
O=C(c1cc(COc2ccc(F)cc2Cl)on1)N1CCCC(OCc2cccnc2)C1 (configuration not stated)	?	-3.7%	0.0%	-6.7%[46.1 µM]	-20.0%	-12.8%
O=S(=O)(c1ccc(NC(=S)NC23CC4CC(CC(C4)C2)C3)cc1)N1CCCCC1	-90.2*	·	-28.3%	·	-25.1%	?
CCCC(=O)N1CCN(c2ccc(NC(=O)c3ccc4c(c3)OCCO4)cc2)CC1	40.1	6.9%	?	8.3%[46.1 µM]	-7.6%	-3.9%
Cc1cc(C)nc(/N=C(\N)Nc2ccc(C(C)C)cc2)n1	-63.0*	?	14.1µM*	10µM*	-16.5%[7.34 µM]	-17.4%[7.34 µM]
CC(C)(C)CC(C)(C)NC(=O)C(Nc1ccccc1)c1ccccc1F (configuration not stated)	48.2	·	·	·	·	·
O=C(c1cc(-c2ccncc2)nc2ccccc12)N1CCN(c2ncccn2)CC1	6.5	-13.5%	-22.3%	1.12µM*	-6.8%	-18.4%
Cc1ccc(Cc2c(C)c(C#N)c3[nH]c4ccccc4n3c2=O)cc1	-33.5	·	?	·	·	·
CCOc1ccccc1NC(=O)CSc1nc(=O)n(CCN2CCOCC2)c2c1CCCC2	-81.3*	-3.8%	1.5%	25.4%	-22.2%	-8.5%
O=C(CSc1nccn1Cc1ccc(Cl)cc1)NC1CCCC1	-62.6*	-1.1%[46.1 µM]	-25.7%	·	i	-14.3%
O=C(O)c1ccc(/C=N/Nc2cccc(C(F)(F)F)c2)cc1	20.8	·	11.6%	-19.1%[46.1 µM]	-6.7%	-5.1%
O=C1NCN(c2ccccc2)C12CCN(CCCC(c1ccc(F)cc1)c1ccc(F)cc1)CC2	58.2	10.3µM*	?	2.06µM*	-25.7%	-11.8%
COc1cc(=O)n2c(c1C(=O)N(C)Cc1nonc1C)CCN(Cc1ccccc1Cl)CC2	·	·	-13.5%	·	-7.3%	3.8%
COc1cc(N/C(N)=N/c2nc(C)cc(C)n2)c(OC)cc1Cl	-18.9	-23.3%	?	9.2µM*	·	·
C=CCN1C(=O)N/C(=C/c2ccc(N3CCOCC3)o2)C1=O	-62.5*	-20.1%	·	?	·	·
CCN(CC)S(=O)(=O)c1ccc2c(c1)c(=O)c(C(=O)NCc1ccc(Cl)cc1)cn2C	6.2	?	-9.9%	11.4%[46.1 µM]	?	-21.6%
CS(=O)(=O)CCNCc1nc(-c2ccc3ncnc(Nc4ccc(F)c(Cl)c4)c3c2)cs1	·	-15.2%	·	·	·	·
Cc1ccc(-c2nnc(Nc3cccc(Cl)c3)c3ccccc23)cc1S(=O)(=O)NCC1CCCO1 (configuration not stated)	-65.1*	?	58.0%	-26.1%[46.1 µM]	-20.6%	-21.6%
O=C(CSc1ccccn1)Nc1nonc1[N+](=O)[O-]	53.6	·	31.6µM*	·	·	·
Cc1ccc(O)cc1Nc1ccnc2cc(-c3ccccn3)ccc12	·	25µM*	·	·	·	·
O=C(Nc1nccs1)C1CC=CCC1 (configuration not stated)	-69.3*	3.1%	11.7%	7.1%[46.1 µM]	-11.2%	-6.3%
COc1ccc(N)cc1-n1c(C)ccc1C	-65.5*	-1.1%[46.1 µM]	3.4%	?	?	-15.8%
SMILES	HCMV antiviral	LASV entry inh	FMDV antiviral	MARV entry inh	Vaccinia mCherry	VACV Venus inh
CCOC(=O)CN1C(=O)NC(c2ccc(Br)cc2)C(C(=O)OC)=C1C (configuration not stated)	·	·	·	-10.5%[14.2 µM]	·	·
CC(=O)Nc1cccc(-c2csc(Nc3ccc(Cl)cn3)n2)c1	94.7	·	4.9%	·	-3.5%	?
Cn1nc(C(=O)NCCN2Cc3ccccc3OC(c3ccsc3)C2)c2ccccc2c1=O (configuration not stated)	·	·	-5.4%	·	-8.1%	-2.8%
COc1cccc2c1cc1c(=O)n(CC(=O)N3CCN(c4cccc(C(F)(F)F)c4)CC3)nc(C)n12	12.6	·	-6.6%	?	-17.3%	-7.5%
CCN(CC)c1ccc(/C=C/c2ccncc2)cc1	·	·	·	·	5.9%	i
COc1ccccc1C1CN(Cc2cnn(C)c2C)Cc2ccccc2O1 (configuration not stated)	·	·	-10.3%	·	-18.3%	-0.6%
C[C@H](NC(=O)c1[nH]cnc1C(=O)Nc1cccc(Cl)c1)c1ccccc1	?	·	-1.5%	·	-19.0%	?
O=C(NCC1CCC2(CCN(Cc3cccc(-c4ccco4)c3)CC2)O1)c1ccccc1 (configuration not stated)	·	·	-5.2%	·	-14.6%	-0.3%
O=C(Cc1ccccc1)N1CCN=C1SCc1ccc([N+](=O)[O-])cc1	17.7	-2.4%	?	3.1%	-26.5%	-19.2%
COc1ccccc1CNc1ncnc2c1c(-c1ccccc1)cn2-c1ccc(Br)cc1	?	-13.0%[46.1 µM]	-17.9%	·	-17.9%	-14.1%
CCC(=O)N(Cc1cccs1)[C@@H]1CCOC(C)(C)C1	·	·	·	-15.7%[46.1 µM]	·	·
Cc1ccc(S(=O)(=O)N2C[C@H]3n4c(=O)ccc(=O)n4C[C@H](OC(=O)NCc4ccccc4)[C@@]3(O)C2)cc1	-60.9*	·	0.0%	·	?	?
COc1ccc(-c2noc(N3CCC(C(=O)N4CCN(c5ccccn5)CC4)CC3)n2)cc1	-82.7*	?	12.6µM*	?	·	·
Cc1ccc2nc3c(cc2c1)CN(Cc1ccco1)C(=NCC1CCCO1)S3 (configuration not stated)	-70.1*	?	-11.4%	-11.6%[46.1 µM]	-4.2%	-13.7%
COc1ccc(Oc2cnc3ccccc3n2)cc1	-63.1*	-2.9%	41.8%	5.3%[46.1 µM]	i	-2.0%
CC(NC(=S)Nc1ccc(F)cc1)c1ccccc1 (configuration not stated)	?	0.3%	-1.9%	-1.4%	-4.4%	-12.5%
C/C(=N\Nc1ccc(S(N)(=O)=O)cc1[N+](=O)[O-])c1ccc2c(c1)OCO2	?	-1.4%	35.5µM*	?	-13.0%	?
COc1ccccc1CCc1nc2ccccc2n1C1CCN(C(=O)c2cn3ccsc3n2)CC1	·	·	8.0%	·	-10.5%	-2.8%
